Bioassay records (PubChem)
Pf growth 96h = Primary qHTS for delayed death inhibitors of the malarial parasite plastid, 96 hour incubation | P. falciparum luciferase reporter growth, 96 h | Potency, µM (top dose mostly 28.7 µM), for inactives: at the highest dose activity change, negative = inhibition, hits mostly inhibitors | hit rate 6.9% among 320,000 | AID 504834, 2011
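Readout is luminescence from an integrated firefly luciferase in P. falciparum. Red cells, 2% hematocrit and 0.05% parasitemia final, were cultured with compound through two parasite generations (96 hours) at 37 C, 5% CO2.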
AmpC detergent = qHTS Inhibitors of AmpC Beta-Lactamase (assay with detergent). P00811. AmpC hydrolysis of nitrocefin, absorbance 480 nm, 0.01% Triton. Potency, µM (top dose mostly 114 µM), without a hit: at the highest dose activity change, negative = inhibition, usual class: inhibitors. hit rate 0.041% among 370,000. AID 485294, 2010;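 further: 0% = no-compound wells and -100% = no-enzyme wells; nearly all actives have a fitted effect of over 25% in size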
Target sequence (P00811 whole entry, looked up): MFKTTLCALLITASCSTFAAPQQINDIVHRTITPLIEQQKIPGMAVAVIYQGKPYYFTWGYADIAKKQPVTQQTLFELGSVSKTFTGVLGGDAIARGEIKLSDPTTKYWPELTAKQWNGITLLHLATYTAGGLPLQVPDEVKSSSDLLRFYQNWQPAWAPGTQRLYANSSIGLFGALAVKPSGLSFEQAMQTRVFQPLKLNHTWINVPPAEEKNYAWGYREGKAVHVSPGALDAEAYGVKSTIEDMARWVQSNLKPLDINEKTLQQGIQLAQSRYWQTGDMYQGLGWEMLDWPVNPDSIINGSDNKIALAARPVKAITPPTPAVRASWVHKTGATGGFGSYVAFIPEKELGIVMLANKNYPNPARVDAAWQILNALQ
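AmpC (5.3 nM in the dispensed reagent) in 20 mM phosphate pH 7.0 with 0.01% (detergent screen) or 0.0001% Triton X-100 was preincubated with compounds for 15 min at room temperature. Nitrocefin was then added from an 800 uM solution, and hydrolysis was followed at 480 nm.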
HCV inh = qHTS Assay for Inhibitors of Hepatitis C Virus (HCV); Huh7.5.1 HCVcc-Cre infection, luciferase reporter, 44 h; Potency, µM (doses to about 41.8 µM), for inactives: top-dose activity change, negative = inhibition, hits mostly inhibitors; hit rate 3.4% among 340,000; AID 651820, 2012
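Cells (1,000/well) were plated 4 h before compound, then infected with HCVcc-Cre virus (~0.5 moi). After 44 h further culture, infection was read as luciferase luminescence following a 15 min substrate incubation at room temperature.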
AMA1-RON2 inh = qHTS for Inhibitors of AMA1-RON; Towards Development of Antimalarial Drug Lead: Primary Screen; AID 720542, 2013; Plasmodium falciparum AMA1 (3D7) - RON2 peptide interaction; AlphaScreen AMA1-biotinylated RON2 peptide binding; Potency, µM (doses to about 58.2 µM), without a hit: at the highest dose activity change, negative = inhibition, usual class: inhibitors; hit rate 0.2% among 360,000;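 further: 0% = vehicle wells and -100% = peptide control; nearly all actives have a fitted effect of over 45% in size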
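AMA1 (3D7) with his tag at 25 nM final met compounds first, then biotinylated RON2 peptide at 25 nM; detection used donor plus acceptor beads, 10 µg/mL apiece, read by AlphaScreen after 30 min at room temperature.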
AmpC inh no detg = qHTS Inhibitors of AmpC Beta-Lactamase (assay without detergent); hit rate 0.52% among 330,000; AmpC nitrocefin hydrolysis, absorbance 480 nm, 0.0001% Triton; P00811; Potency, µM (titrated, usually from 57.1 µM), without a hit: top-dose activity change, negative = inhibition, most hits filed as inhibitors;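 further: plate controls were no compound for no effect and no enzyme for full effect; nearly all actives have a fitted effect of over 20% in size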
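20 mM phosphate pH 7.0 + 0.01% (detergent screen) or 0.0001% Triton X-100; 5.3 nM AmpC reagent; cpd preinc 15 min RT; nitrocefin (800 uM stock) to start; A480 q20 s × 4 min; Activity was normalised to no-enzyme and no-compound control wells.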
Pf growth 48h = Primary qHTS for delayed death inhibitors of the malarial parasite plastid, 48 hour incubation; hit rate 5.9% among 310,000; P. falciparum luciferase growth in erythrocytes, 48 h; Potency, µM (highest dose often 28.7 µM), for inactives: at the highest dose activity change, negative = inhibition, hits mostly inhibitors
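Luciferase-expressing P. falciparum in infected erythrocytes (2% hematocrit, 0.1% parasitemia final) in RPMI 1640/0.5% Albumax were exposed to compound for 48 hours at 37 C, 5% CO2; growth read as luminescence.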
Numbers without * were called inactive; ? = inconclusive; . = no result shown; [ ] = another dose, or the depositor's remark. Rows were chosen to be rich in hits. Some 11% of all compounds tested hit in one or more screens of this group. The call rests on the fitted dose curve; in most records, active means well fitted curve in the direction sought with a large enough effect; inconclusive means small, poorly fitted or top-dose-only effect, or another doubt; inactive means no such curve, though single readings can be large; an effect the other way counts as inactive or inconclusive. Unless noted, on the % scale 0 is the no-effect control and ±100 the full control effect; potency means the concentration at half of the fitted maximal effect.

SMILES	Pf growth 96h	AmpC detergent	HCV inh	AMA1-RON2 inh	AmpC inh no detg	Pf growth 48h
CCOC(=O)c1c(S(=O)(=O)N2CCCC(C(=O)N3CCN(c4ccccc4)CC3)C2)c(C)n(C)c1C (centres undefined)	.	0.7%	.	.	.	.
CCc1ccc(CNCCc2c[nH]c3ccccc23)cc1	7.38µM*	3.0%	-3.0%	?	-19.1%	2.9%
Fc1ccc(CNC(=S)NCc2cccc(Cl)c2)cc1	10.4µM*	3.5%	4.6%	14.6%	136.8%	?
COc1ccc2nc(/C(C#N)=C\c3ccc(C(=O)O)cc3)[nH]c2c1	11.6%	0.8%	3.1%	12.1%	-35.5%	27.4%
CC(CN1c2ccccc2Sc2ccccc21)N(C)C (centres undefined)	?	-18.2%	2.6%[8.37 µM]	8.7%	-20.3%	?
CCCCC(=O)NC(NC(=S)N1CCOCC1)C(Cl)(Cl)Cl (centres undefined)	.	-1.6%	-5.2%	-19.4%	-23.4%	8.28µM*
O=C(c1ccc2c(c1)OCO2)N1CCC2(CC1)Oc1ccc(F)cc1C(=O)C21CC(c2ccc(Cl)cc2)=NO1 (centres undefined)	-3.6%	-12.9%	10µM*	1.5%	50.5%	-21.7%
O=C(CSc1oc(-c2ccc(F)cc2)nc1S(=O)(=O)c1ccccc1)NC1CCCCC1	.	5.6%	.	.	.	.
O=C(Nc1ccc(NC(=O)c2cccc([N+](=O)[O-])c2)cc1)c1cccc([N+](=O)[O-])c1	-24.4%	-7.2%	-0.5%	39.2%	-35.7%	?
Cc1cc(Cl)cc(Cl)c1OCCOc1cccc2cccnc12	4.15µM*	?	?	-5.4%	14.6%	.
Cc1ccc(C)c(N2CCN(C3CCCCC3NS(=O)(=O)c3ccccc3)CC2)c1 (centres undefined)	11.7µM*	-7.9%	11.2µM*	3.2%	2.3%	?
Cc1ccn2c(NC(=O)C(C)(C)Oc3ccc(Cl)cc3)c(-c3cccs3)nc2c1	11.7µM*	-13.4%	?	-8.3%	95.0%	-22.4%
O=C(CCS(=O)(=O)c1cccs1)Nc1ccc(C(=O)Nc2ccccc2F)cc1	.	-5.9%	.	.	.	.
Cc1cccc(OCC(=O)NCC(=O)n2nc(C)cc2C)c1	52.5%	10.4%	12.9%	-0.6%	-15.5%	5.3%
Cc1ccc(NC(=O)C(CC(C)C)N2Cc3ccccc3C2=O)cc1F (centres undefined)	.	9.9%	.	.	.	.
CCC(C)Nc1nc2c(c(=O)[nH]c(=O)n2C)n1CCCc1ccccc1 (centres undefined)	4.15µM*	-2.7%	3.2%	-4.4%	-6.6%	-7.9%
CCN(CC)C(=O)c1ccc(N2C(=O)C3CC=C(Cl)CC3C2=O)cc1 (centres undefined)	-4.4%	-11.9%	7.8%	0.0%	11.9%	7.6%
O=C(NCc1ccccc1)c1ccc(Cn2c(=O)c3cccn3c3cccnc32)cc1	.	13.4%	.	.	.	.
COc1cc(NC(=O)c2ccc(-c3nc(COc4ccccc4)c(C)o3)cc2)cc(OC)c1	.	21.1%	.	.	.	.
O=C(CSCc1cnn(-c2ccccc2)c1-n1cccc1)NCc1ccccc1F	.	-0.6%	.	.	.	.
COc1ccc2nc(/C(C#N)=C\c3ccc(Oc4ccc([N+](=O)[O-])cn4)cc3)[nH]c2c1	?	-4.3%	?	40.9%	?	14.7µM*
CSc1nc(Sc2ccccc2)c2ccccc2n1	-8.0%	-2.2%	4.47µM*	55.9%	-23.7%	-19.4%
COc1ccc(OC)c(NC(=O)c2cc(-c3cc(Cl)ccc3O)n[nH]2)c1	8.28µM*	-17.1%	7.08µM*	20.5%	-39.2%	1.65µM*
COc1cc(/C=C(/C#N)c2nc3ccccc3[nH]2)ccc1Oc1ncccc1[N+](=O)[O-]	?	-2.6%	2.51µM*	39.7%	-30.0%	14.7µM*
Cc1ccc(C)c(Cn2c(=O)n(CCCC(=O)NCCc3ccc(Cl)cc3)c(=O)c3ccccc32)c1	.	4.6%	.	.	.	.
SMILES	Pf growth 96h	AmpC detergent	HCV inh	AMA1-RON2 inh	AmpC inh no detg	Pf growth 48h
COc1ccccc1CNC(=O)c1ccc(-c2ccccc2)cc1	?	-15.8%	?	-1.9%	-49.7%	-1.1%
CC(C)(C)c1ccc(C(=O)Nc2ccc(Oc3cccnc3)nc2)cc1	?	-13.2%	2.82µM*	3.4%	2.0%	?
C#CC[N+](C)(C)CC#Cc1ccc(Cl)cc1	?	?	-20.3%	-0.8%	-1.6%	1.65µM*
O=C(O)c1ccc(Br)c(S(=O)(=O)N2CCCC2)c1	13.1µM*	4.6%	.	-16.6%	-17.0%	-38.8%
Cc1nc(CCl)cc(=O)[nH]1	?	0.9%	5.9%	-3.9%	-8.8%	5.22µM*
COc1cccc(N2CCN(c3c4c(nc5nncn35)CCC4)CC2)c1	.	-2.5%	.	.	.	.
CCc1ccc(NC(=O)CSC2=Nc3ccccc3C3=NC(CC(=O)NCc4cccs4)C(=O)N23)cc1 (centres undefined)	.	0.2%	.	.	.	.
Cc1c(C)c2c(cc(C)c3c(-c4ccc(Br)cc4)coc32)oc1=O	.	8.4%	.	.	.	.
C/C(=N\NC(=S)NCc1ccccc1)c1ccccc1	-3.1%	-0.6%	0.3%	?	-31.7%	21.2%
CN(C[C@H](Cc1ccccc1)N(C[C@H](c1ccccc1)N(CCc1ccccc1)N=O)N=O)N=O	13.1µM*	-4.4%	-4.1%	-10.2%	-17.4%	?
Cc1nc(-c2ccc(S(=O)(=O)N3CCN(c4cccc(C(F)(F)F)c4)CC3)cc2)co1	.	-5.4%	.	.	.	.
O=Cc1cn(-c2ccccc2)nc1-c1cc2ccccc2oc1=O	.	4.4%	?	-5.8%	-14.8%	24.2%
CC(C)Cn1cc(NC(=O)N2CCN(c3ccc(F)cc3)CC2)c2ccccc2c1=O	.	16.7%	.	.	.	.
Cc1ccc(CN(C(=O)COc2ccccc2Cl)c2ccccn2)o1	.	23.2%	.	.	.	.
COCCCNC(=S)N1CCC(C(=O)c2ccc(Cl)cc2)CC1	?	?	3.98µM*	35.5%	55.0%	-1.8%
Cc1ccc(C)c(Cn2c(O)c(N=NC(=S)Nc3ccccc3F)c3ccccc32)c1	11.1%	1.8%	3.16µM*	48.5%	-24.4%	?
CC(C)[C@H]1COCCS(=O)(=O)N1Cc1ccccc1-c1cccc2c1oc1ccccc12	.	.	12.6µM*	-15.9%	-10.8%	.
Cc1onc(-c2ccccc2)c1-c1ccnn1S(=O)(=O)c1ccc(Cl)cc1	3.29µM*	3.5%	-23.6%	5.3%	-42.4%	?
